Screens: PubChem BioAssay, National Center for Advancing Translational Sciences (NCATS)
12-LOX inh: inhibitors of human 12S-lipoxygenase ALOX12; P18054; purified 12hLO, xylenol orange hydroperoxide absorbance; Potency, µM (doses to about 108 µM), for the others: top-dose activity change, negative = inhibition, actives largely listed as inhibitors; 580,000 compounds, 1.1% hits; AID 1671190; note: % is set by controls: 0 for no effect and ±100 for the full control effect
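Hydroperoxide product was detected by ferrous iron/xylenol orange as the 573 to 405 nm absorbance ratio. Arachidonic acid at 40 uM (final) was turned over for 30 min at room temperature by 150 nM human 12hLO, pH 7.0 Hepes buffer, after 15 min compound preincubation.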
SW480 rereplic: DNA re-replication induction in SW480 cells. SW480 DNA re-replication, Hoechst DNA content imaging, 48 h. Potency, µM (top dose mostly 46.1 µM), inactives show at the top dose re-replication activation, most hits filed as activators. 340,000 compounds, 1.8% hits; note: % of control where 0% means no effect; nearly all actives have a fitted effect of over 55% in size
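250 cells/well; 23 nL cpd via pin tool; 48 hr, 37 C, 5% CO2; Hoechst 40 min; imager read of total nuclear intensity, ex 405/em 500-530 nm.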
KB-3-1 tox: kills parental KB-3-1 adenocarcinoma cells; KB-3-1 viability, CellTiter-Glo ATP luminescence, 72 h; Potency, µM (titrated, usually from 46.1 µM), actives largely listed as cytotoxic; 400,000 compounds, 1.4% hits; note: % is set by controls: 0 for no effect and ±100 for the full control effect; nearly all actives have a fitted effect of over 60% in size
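Cells are dispensed, compounds pinned in, plates held at 37 °C for 72 h, then CellTiter-Glo is added and luminescence read after 10 minutes. Cell line: parental KB-3-1 in phenol-red-free DMEM, 10% FBS.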
MCF10A rereplic: induces DNA re-replication in MCF 10a normal breast cells; MCF 10A DNA re-replication, Hoechst nuclear intensity, 48 h; Potency, µM (top dose mostly 46.1 µM), for inactives: at the top dose activity, positive = re-replication, most hits filed as activators; 350,000 compounds, 2.9% hits; note: % of control where 0% means no effect; nearly all actives have a fitted effect of over 50% in size
PINK1 modulator: modulators of PINK1 expression. AID 624263. Potency, µM (highest dose often 76.6 µM), for the others: at the top dose activation (PINK1 increase), most hits filed as activators. PINK1 immunofluorescence, high-content cytometry, 24 h. 410,000 compounds, 0.2% hits; active = well fitted activation curve with a large enough effect; inconclusive = small, poorly fitted or top-dose-only effect; cell line not stated here; note: % of control where 0% means no effect; nearly all actives have a fitted effect of over 65% in size
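Measures PINK1 amount and localization on or inside mitochondria by immunofluorescence. Stable cells get compounds at 5 concentrations for 24 hours before fixation and staining; CCCP controls included.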
KB-V1 MDR tox: kills drug-selected multidrug resistant KB-V1 cells; KB-V1 MDR cells viability, CellTiter-Glo, 72 h; Potency, µM (top dose mostly 46.1 µM), usual class: cytotoxic; AID 1347076; 400,000 compounds, 3.4% hits; note: % is set by controls: 0 for no effect and ±100 for the full control effect; nearly all actives have a fitted effect of over 60% in size
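qHTS viability screen in drug-selected KB-V1 MDR cells: 72 h compound treatment at 37 degrees C, ATP luminescence end point.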
Active calls of the source: *; [ ] = dose if it differs, or a comment. Hits are enriched below; roughly 5.8% of the tested compounds scored in any of these assays. Unless noted, calls come from the whole dose curve; as a rule, active = well fitted curve in the direction sought with a large enough effect; inconclusive = small, poorly fitted or top-dose-only effect, or another doubt; inactive = no such curve, though single readings can be large; an effect the other way counts as inactive or inconclusive. Potency is the fitted concentration of half-maximal effect.

`CC(C)c1cc(C(=O)NC2CC2)c2cnn(C(C)C)c2n1` gave 12-LOX inh -7%.
`Cc1ccc2c(ccn2CCC(=O)Nc2nnc(C(C)C)s2)c1` gave 12-LOX inh -3%.
`CC(NC(=O)Nc1cccc([N+](=O)[O-])c1)(C(F)(F)F)C(F)(F)F` gave 12-LOX inh -20%, SW480 rereplic 3%, KB-3-1 tox 18µM*, MCF10A rereplic 12%, PINK1 modulator inconclusive and KB-V1 MDR tox inconclusive.
Screening CCCNC(=O)Nc1cccc(C(=O)NC)c1C returned 12-LOX inh 0%.
For O=C(Nc1cccc(S(=O)(=O)N2CCOCC2)c1)c1ccc(Cl)c([N+](=O)[O-])c1 the results were 12-LOX inh -16%, SW480 rereplic 16µM*, KB-3-1 tox inactive, MCF10A rereplic 9.2µM*, PINK1 modulator -1% and KB-V1 MDR tox inactive.
`COC(=O)c1ccc(CN(C)C(C)C(=O)Nc2cc(C)ccc2C)cc1` (stereo unspecified) gave 12-LOX inh 64%.
Cn1c(=O)oc2cc(S(=O)(=O)N3CCN(c4ccccc4F)CC3)ccc21 was read as 12-LOX inh 29%, SW480 rereplic -10%, KB-3-1 tox inactive, MCF10A rereplic 0%, PINK1 modulator 2% and KB-V1 MDR tox inactive.
Screening COc1cccc(CCNC(=O)C(=O)NCc2n[nH]c(=O)c3ccccc23)c1 returned 12-LOX inh -41%.
For COc1ccc(-c2ccc(CCC(=O)O)n2Cc2ccco2)cc1 the results were 12-LOX inh inconclusive, SW480 rereplic 0%, KB-3-1 tox inactive, MCF10A rereplic -1%, PINK1 modulator 1% and KB-V1 MDR tox inactive.
O=C(NCCSC1CCCC1)c1ccncc1 was read as 12-LOX inh -38%.
Screening O=C(c1ccc(Cl)nc1)c1cccs1 returned SW480 rereplic -10%, KB-3-1 tox inactive, MCF10A rereplic -2%, PINK1 modulator -2% and KB-V1 MDR tox inactive.
For Cc1ccc(NC(=O)C(=O)NCCN2CCN(Cc3ccc([N+](=O)[O-])cc3)CC2)cc1 the results were 12-LOX inh -27%, SW480 rereplic inconclusive, KB-3-1 tox inactive, MCF10A rereplic -6%, PINK1 modulator 18% and KB-V1 MDR tox 2.9µM*.
`COc1ccc(S(=O)(=O)c2c(C)c(NS(=O)(=O)c3ccccc3)cc(C)c2O)cc1` gave 12-LOX inh 9%, SW480 rereplic 7%, KB-3-1 tox inactive, MCF10A rereplic inconclusive, PINK1 modulator -1% and KB-V1 MDR tox inconclusive.
`Cc1csc(CNc2ncnc3ccc(-c4ccc5c(c4)OCCO5)cc23)c1` gave 12-LOX inh 8.9µM*, SW480 rereplic -3%, KB-3-1 tox inconclusive, MCF10A rereplic inconclusive, PINK1 modulator 8% and KB-V1 MDR tox inactive.
`CCN(CCOc1ccccc1)C(=O)c1ccoc1C` gave 12-LOX inh 4%.
COc1ccc(-c2oc(NC(=O)CSc3nncn3C)c(C#N)c2-c2ccc(OC)cc2)cc1 was read as 12-LOX inh 33%, SW480 rereplic 2%, KB-3-1 tox inconclusive, MCF10A rereplic 13µM*, PINK1 modulator -1% and KB-V1 MDR tox inactive.
For CC(c1ccc(F)cc1)N1CCN(c2oc(C3CC3)nc2C#N)CC1 (stereo unspecified) the results were 12-LOX inh -1%.
